This is an account of results in PubChem BioAssay (NCI).

SMILES strings stand for the structures. Several values for one entry are separate records, joined by “and”; a condition that tells them apart may be missing. Identical values can stand only once. About 83,000 compounds went through this panel and 20% of them were active in at least one assay; those are over-represented in the sample as a whole.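 For each line, cells grew in 96-well plates with the test compound present at a single concentration for 48 hours.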 Values without a mark were called inactive. Activity calls are given as the source filed them. Rule for the calls: active = growth percent below 10; inactive = the rest. Starred links: 1 amine or outer side, 2 acyl side, 3 side chain; linkers in the order of their positions; H or OH if unused. Positions of bridges follow the written chain, without caps; N, C: chain ends. Non-standard residues stand in square brackets, D forms with d. Residues, ends and D or L forms follow the SMILES beside them. Chains are numbered I, II in the order given. Actinocin(9to1) = Cc1c2oc3c(C)ccc(C(=O)[*:1])c3nc-2c(C(=O)[*:2])c(N)c1=O; aThr = C[C@H](O)[C@H](N)C(=O)O; NMeV = CN[C@H](C(=O)O)C(C)C; Sar = CNCC(=O)O

Holding throughout (experiment): NCI-60 one-dose screen, 48 h (100 = growth as untreated, 0 = no growth, -100 = all killed)
The subject of experiment [1] is EKVX NSCLC.
Experiment [2] relates to SN12C renal.
For experiment [3], the system named is UO-31 renal.
For experiment [4], the system named is TK-10 renal.
Experiment [5] deals with ACHN renal.
Experiment [6] has as its system CAKI-1 renal.
The test system of experiment [7] is A498 renal.
Experiment [8] relates to CCRF-CEM leukemia.
For experiment [9], the system named is MOLT-4 leukemia.
Experiment [10] has as its system SR leukemia.
Experiment [11] relates to RPMI-8226 leukemia.
For experiment [12], the system named is OVCAR-5 ovarian.
In experiment [13] the test system is OVCAR-4 ovarian.
For experiment [14], the system named is SK-OV-3 ovarian.
In experiment [15] the test system is IGROV1 ovarian.
Experiment [16] concerns OVCAR-3 ovarian.
Experiment [17] has as its system HS 578T breast.
In experiment [18] the test system is NCI/ADR-RES ovarian.
Experiment [19] relates to T-47D breast.
For experiment [20], the system named is OVCAR-8 ovarian. The following applies: 10 µM.

For the compound `Cc1c2oc3c(C)ccc(C(=O)N[C@@H]4C(=O)N[C@H](C(C)C)C(=O)N5CCC[C@H]5C(=O)N(C)CC(=O)N(C)[C@@H](C(C)C)C(=O)O[C@H]4C)c3nc-2c(C(=O)N[C@@H]2C(=O)N[C@H](C(C)C)C(=O)N3CCC[C@H]3C(=O)N(C)CC(=O)N(C)[C@@H](C(C)C)C(=O)O[C@H]2C)c(N)c1=O` (I: [aThr][dV]P[Sar][NMeV] / II: [aThr][dV]P[Sar][NMeV]; ester I:1-I:C, II:1-II:C; linker I:N-II:N via Actinocin(9to1)), the growth was 54% in experiment [1] (0.0025 µM); -11% (active) in [1] (10 µM); 46.6% in experiment [2] (0.0025 µM); 14.9% in experiment [2] (10 µM); 99.4% in experiment [3] (0.0025 µM); -12.6% (active) in experiment [3] (10 µM). For the same compound, the growth in experiment [4] (0.0025 µM) was 87.7%; in experiment [4] (10 µM), 9.15% (active); in experiment [5] (0.0025 µM) it was 62%; in experiment [5] (10 µM), 3.24% (active); in experiment [6] (0.0025 µM), 92.2%; in [6] (10 µM) it was -13.7% (active). For the same compound, the growth is 32.4% in experiment [7] (0.0025 µM); 42.3% in experiment [8] (0.0025 µM); 0.799% (active) in experiment [8] (10 µM); 23% in experiment [9] (0.0025 µM); -7.29% (active) in [9] (10 µM); 14.8% in [10] (0.0025 µM). Also, the growth is 3.04% (active) in experiment [10] (10 µM); 3.42% (active) in [11] (0.0025 µM); -21.3% (active) in experiment [11] (10 µM); 50.9% in experiment [12] (0.0025 µM); -66.1% (active) in experiment [12] (10 µM); 50.3% in [13] (0.0025 µM). Also, the growth in experiment [13] (10 µM) was -8.21% (active); in [14] (0.0025 µM) it was 92.8%; in [14] (10 µM), 14.8%; in experiment [15] (0.0025 µM) it was 35.5%; in experiment [15] (10 µM), -27.7% (active); in experiment [16] (0.0025 µM), 70%. Also, the growth in [16] (10 µM) was 5.84% (active); in experiment [17] (0.0025 µM) it was -10.9% (active); in [18] (0.0025 µM), 96.7%; in experiment [18] (10 µM) it was -39.5% (active); in [19] (0.0025 µM), 53.6%; in [19] (10 µM), -13.8% (active).
On to `N#C/C(=C1C=C/C(=N\O)C(Cl)=C\1)c1ccccc1`, for which the growth in experiment [2] (10 µM) is 34.8%; in experiment [3] (10 µM) it was 34%; in experiment [4] (10 µM), 53.1%; in [5] (10 µM), 25.7%; in experiment [6] (10 µM), 5.29% (active); in [7] (10 µM), 86.5%. Further, the growth is 33.6% in experiment [9] (10 µM); 27.3% in [11] (10 µM); 43.2% in [20]; 64% in experiment [12] (10 µM); 57% in [13] (10 µM); 37.5% in experiment [14] (10 µM). In addition, the growth in experiment [15] (10 µM) was 53%; in experiment [16] (10 µM), 39.6%; in experiment [17] (10 µM), 56.2%; in experiment [18] (10 µM), 34%; in experiment [19] (10 µM), 43.3%.
As for `Cc1cc(NCCCN(C)C)c2ccc3c(ccc4c(NCCCN(C)C)cc(C)nc43)c2n1`, the growth in experiment [1] (10 µM) is -34.1% (active); in [2] (10 µM) it was -49.6% (active); in experiment [3] (10 µM), -54.7% (active); in [4] (10 µM) it was -42.2% (active); in experiment [5] (10 µM) it was -75.2% (active); in [6] (10 µM) it was -41.7% (active). Further, the growth in [7] (10 µM) was -87.6% (active); in experiment [8] (10 µM), -28.7% (active); in [9] (10 µM), -24.3% (active); in experiment [11] (10 µM), -11.3% (active); in [20] it was -24.6% (active); in [12] (10 µM) it was -15.4% (active). The growth in experiment [13] (10 µM) was -33.7% (active); in experiment [14] (10 µM) it was -39.4% (active); in experiment [15] (10 µM), -73.4% (active); in experiment [16] (10 µM) it was -58.3% (active); in [17] (10 µM) it was -42.7% (active); in experiment [18] (10 µM), -10.4% (active). The growth in [19] (10 µM) is -34.2% (active).
On to `CCCCCCCCCCCCCCCCCN`, for which the growth in [2] (10 µM) was 96.8%; in experiment [3] (10 µM), 87.6%; in [4] (10 µM), 102%; in experiment [5] (10 µM), 97%; in [6] (10 µM), 91.1%; in experiment [7] (10 µM), 104%. Moreover, the growth in [8] (10 µM) was 102%; in [9] (10 µM) it was 104%; in experiment [10] (10 µM), 57.8%; in experiment [11] (10 µM), 107%; in experiment [20], 104%; in experiment [12] (10 µM), 106%. The growth in [13] (10 µM) was 102%; in [14] (10 µM), 96.8%; in experiment [15] (10 µM), 107%; in experiment [16] (10 µM), 108%; in [17] (10 µM), 103%; in experiment [18] (10 µM) it was 115%. In experiment [19] (10 µM), the growth is 101%.
With `Cc1cnc(/C=N\NC(N)=S)c2cccc(N)c12`, the growth is 29.5% in [1] (10 µM); -12.9% (active) in experiment [2] (10 µM); 1.67% (active) in experiment [3] (10 µM); 19.6% in experiment [4] (10 µM); 10.2% in experiment [5] (10 µM); 2.66% (active) in [6] (10 µM). The growth was 12.4% in experiment [7] (10 µM); -28.1% (active) in [8] (10 µM); -13.8% (active) in experiment [9] (10 µM); -16.3% (active) in experiment [10] (10 µM); -9.76% (active) in [11] (10 µM); 17.7% in experiment [20]. Moreover, the growth was 34.9% in experiment [12] (10 µM); 31.9% in [13] (10 µM); 22.9% in experiment [14] (10 µM); 0.342% (active) in experiment [16] (10 µM); 69.1% in [17] (10 µM); 10.9% in experiment [18] (10 µM). Further, the growth in experiment [19] (10 µM) is 9.76% (active).
Take `O=C(/C(=C/c1ccccc1)CBr)c1ccccc1`: the growth was 82.1% in [1] (10 µM); 71.4% in [2] (10 µM); 69.9% in [3] (10 µM); 116% in experiment [4] (10 µM); 70% in experiment [5] (10 µM); 60.1% in experiment [6] (10 µM). Besides, the growth was 128% in experiment [7] (10 µM); -4.28% (active) in experiment [8] (10 µM); -3.18% (active) in experiment [9] (10 µM); -0.723% (active) in [10] (10 µM); 16.9% in [11] (10 µM); 86.1% in experiment [20]. For the same compound, the growth was 122% in experiment [12] (10 µM); 80.3% in [13] (10 µM); 112% in experiment [14] (10 µM); 90.9% in experiment [15] (10 µM); 66.1% in [16] (10 µM); 82.9% in experiment [17] (10 µM). The growth is 81.4% in experiment [18] (10 µM) and 77.5% in [19] (10 µM).
In the case of `S=c1[nH]nc(Cc2ccccc2)c(=S)[nH]1`, the growth in experiment [1] (10 µM) is 97.8%; in experiment [2] (10 µM), 113%; in experiment [3] (10 µM), 76.3%; in experiment [4] (10 µM), 99.7%; in experiment [5] (10 µM), 107%; in experiment [6] (10 µM) it was 97.6%. Also, the growth in experiment [7] (10 µM) is 68.9%; in [8] (10 µM), 104%; in [9] (10 µM) it was 106%; in experiment [10] (10 µM), 94.7%; in experiment [11] (10 µM), 97.2%; in experiment [20], 104%. For the same compound, the growth in [12] (10 µM) was 107%; in experiment [13] (10 µM) it was 98%; in [14] (10 µM), 99.6%; in experiment [15] (10 µM), 102%; in experiment [16] (10 µM), 95.4%; in experiment [17] (10 µM), 101%. The growth in experiment [18] (10 µM) is 100%; in experiment [19] (10 µM), 90.4%.
As for `COc1ccc2c(C)cc(N/N=C/c3sccc3C)nc2c1`, the growth in [4] (100 µM) is -82.7% (active) and -100% (active).
With `Nc1ccc2cc(Br)c3ccccc3c2c1`, the growth in experiment [1] (10 µM) was 31.3%; in [2] (10 µM) it was 63.8%; in experiment [3] (10 µM), 42.9%; in experiment [4] (10 µM), 85.8%; in [5] (10 µM), 66%; in experiment [6] (10 µM) it was 20.1%. For the same compound, the growth in experiment [7] (10 µM) was 77.5%; in experiment [8] (10 µM), 37.8%; in experiment [9] (10 µM) it was 28.2%; in experiment [10] (10 µM), 57.5%; in [11] (10 µM) it was 40%; in [20], 84.8%. The growth is 79.9% in [12] (10 µM); 56.7% in experiment [13] (10 µM); 81.1% in experiment [14] (10 µM); 82.2% in experiment [15] (10 µM); 74.6% in [16] (10 µM); 67.2% in [18] (10 µM). In experiment [19] (10 µM), the growth was 28.8%.
